# Values joined by “and” are separate entries in the source; they are usually repeats but may differ in a detail not shown here. Equal entries are not always repeated. Results filed as inconclusive are left out. Active and inactive are the calls of the source. How the source made its calls, unless noted: active means hit-call score of the fitted dose curve at least 0.9, where 1 is the maximum; inconclusive means response in the unintended direction; inactive means score below 0.9.
# Tests used:
# [1] = read-out: Signal transducer and activator of transcription 3 (Homo sapiens) (UniProt P40763); test: LTEA_HepaRG_STAT3: Life Technologies and Expression Analysis (LTEA) Assay for Signal transducer and activator of transcription (STAT3) using HepaRG (AID 2283529; active means hit-call score of the fitted dose curve at least 0.9, where 1 is the maximum; inactive means score below 0.9); details: mRNA level, 48 h; actives raise or lower the signal
# Outline: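 Differentiated HepaRG cells, serum-free induction medium, dosed 48 h in duplicate, 8 half-log concentrations from 100 uM in 0.5% DMSO. STAT3 mRNA by qRT-PCR, normalised to ACTB, GAPDH, POLR2A; bidirectional fit versus DMSO.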
# [2] = read-out: solute carrier (SLCO1B1), SLCO1B1 (gene 10599); test: LTEA_HepaRG_SLCO1B1: Life Technologies and Expression Analysis (LTEA) Assay for solute carrier (SLCO1B1) using HepaRG (AID 2283530; active means hit-call score of the fitted dose curve at least 0.9, where 1 is the maximum; inactive means score below 0.9); details: mRNA level, 48 h; actives raise or lower the signal
# Outline: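 Differentiated human HepaRG cells, plated 48 h, switched to serum-free induction medium and exposed in duplicate for 48 h to 8 half-log concentrations (top 100 uM) in 0.5% DMSO. SLCO1B1 mRNA by TaqMan qRT-PCR, normalized to ACTB/GAPDH/POLR2A.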
# [3] = read-out: sulfotransferase 2A1 (SULT2A1), SULT2A1 (gene 6822); test: LTEA_HepaRG_SULT2A1: Life Technologies and Expression Analysis (LTEA) Assay for sulfotransferase 2A1 (SULT2A1) using HepaRG (AID 2283531; active means hit-call score of the fitted dose curve at least 0.9, where 1 is the maximum; inactive means score below 0.9); details: mRNA level, 48 h; actives raise or lower the signal
# Outline: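 Differentiated human HepaRG cells in serum-free induction medium were exposed for 48 h to eight half-log concentrations (top 100 uM, 0.5% DMSO). SULT2A1 mRNA was measured by qRT-PCR, normalized to ACTB, GAPDH and POLR2A, and fitted bidirectionally against DMSO.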
# [4] = read-out: Transforming Growth Factor (TGFA), TGFA (gene 7039); test: LTEA_HepaRG_TGFA: Life Technologies and Expression Analysis (LTEA) Assay for Transforming Growth Factor (TGFA) using HepaRG (AID 2283532; active means hit-call score of the fitted dose curve at least 0.9, where 1 is the maximum; inactive means score below 0.9); details: mRNA level, 48 h; actives raise or lower the signal
# Outline: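 Differentiated HepaRG cells exposed 48 hours in serum-free induction medium, 0.5% DMSO vehicle, 8-point half-log series from 100 uM, in duplicate. TGFA mRNA by TaqMan qRT-PCR, normalised to ACTB, GAPDH, POLR2A; bidirectional fit versus DMSO.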
# [5] = read-out: Transforming Growth Factor (TGFB1), TGFB1 (gene 7040); test: LTEA_HepaRG_TGFB1: Life Technologies and Expression Analysis (LTEA) Assay for Transforming Growth Factor (TGFB1) Transporter using HepaRG (AID 2283533; active means hit-call score of the fitted dose curve at least 0.9, where 1 is the maximum; inactive means score below 0.9); details: mRNA level, 48 h; actives raise or lower the signal
# Outline: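 Differentiated human HepaRG cells in serum-free induction medium were exposed in duplicate for 48 h to eight concentrations (top 100 uM, half-log steps, 0.5% DMSO). TGFB1 mRNA was quantified by qRT-PCR, normalized to ACTB, GAPDH, POLR2A, and fitted bidirectionally against DMSO.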
# TIMP1, TIMP1 (gene 7076) = test: LTEA_HepaRG_TIMP1: Life Technologies and Expression Analysis (LTEA) Assay for TIMP1 using HepaRG (AID 2283534; active means hit-call score of the fitted dose curve at least 0.9, where 1 is the maximum; inactive means score below 0.9;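 further: TaqMan qRT-PCR signal normalized to ACTB GAPDH and POLR2A housekeeping genes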); details: mRNA level, 48 h; actives raise or lower the signal
# Outline: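 Differentiated human HepaRG cells in serum-free induction medium were exposed 48 h to chemicals (8 half-log concentrations, top 100 uM, 0.5% DMSO). TIMP1 mRNA was quantified by TaqMan qRT-PCR, normalized to ACTB/GAPDH/POLR2A; bidirectional fit versus DMSO.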
# [6] = read-out: Tumor necrosis factor receptor 1 (TNFRSF1A), TNFRSF1A (gene 7132); test: LTEA_HepaRG_TNFRSF1A: Life Technologies and Expression Analysis (LTEA) Assay for Tumor necrosis factor receptor 1 (TNFRSF1A) using HepaRG (AID 2283535; active means hit-call score of the fitted dose curve at least 0.9, where 1 is the maximum; inactive means score below 0.9); details: mRNA level, 48 h; actives raise or lower the signal
# Outline: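 Differentiated human HepaRG cells were exposed in duplicate for 48 h in serum-free induction medium to eight concentrations (top 100 uM, half-log steps, 0.5% DMSO). TNFRSF1A mRNA was quantified by qRT-PCR, normalized to ACTB, GAPDH and POLR2A, then fitted bidirectionally against DMSO.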
# [7] = read-out: Thyroid Hormone Responsive (THRSP), THRSP (gene 7069); test: LTEA_HepaRG_THRSP: Life Technologies and Expression Analysis (LTEA) Assay for Thyroid Hormone Responsive (THRSP) using HepaRG (AID 2283536; active means hit-call score of the fitted dose curve at least 0.9, where 1 is the maximum; inactive means score below 0.9); details: mRNA level, 48 h; actives raise or lower the signal
# Outline: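 Differentiated HepaRG cells treated 48 h in serum-free induction medium with 8 half-log concentrations up to 100 uM (0.5% DMSO), duplicates. THRSP mRNA by TaqMan qRT-PCR normalised to ACTB, GAPDH, POLR2A; bidirectional fit versus DMSO.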
# [8] = read-out: Cellular tumor antigen p53 (Homo sapiens) (UniProt P04637); test: LTEA_HepaRG_TP53: Life Technologies and Expression Analysis (LTEA) Assay for Tumor Protein P53 (TP53) using HepaRG (AID 2283537; active means hit-call score of the fitted dose curve at least 0.9, where 1 is the maximum; inactive means score below 0.9); details: mRNA level, 48 h; actives raise or lower the signal
# Outline: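 HepaRG, 48 h exposure, top 100 uM, half-log 8-point, 0.5% DMSO vehicle, duplicates. Read: TP53 mRNA by TaqMan qRT-PCR, normalised to ACTB/GAPDH/POLR2A; bidirectional fit vs DMSO.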
# [9] = read-out: UDP glucuronosyltransferase (UGT1A1), UGT1A1 (gene 54658); test: LTEA_HepaRG_UGT1A1: Life Technologies and Expression Analysis (LTEA) Assay for UDP glucuronosyltransferase (UGT1A1) using HepaRG (AID 2283538; active means hit-call score of the fitted dose curve at least 0.9, where 1 is the maximum; inactive means score below 0.9); details: mRNA level, 48 h; actives raise or lower the signal
# Outline: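 HepaRG cells, 0.5% DMSO vehicle, 48 h exposure in serum-free induction medium to 8-point half-log series topping at 100 uM, in duplicate. UGT1A1 mRNA by Fluidigm qRT-PCR, normalized to ACTB/GAPDH/POLR2A; bidirectional fit versus DMSO.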
# [10] = read-out: UDP glucuronosyltransferase (UGT1A6), UGT1A6 (gene 54578); test: LTEA_HepaRG_UGT1A6: Life Technologies and Expression Analysis (LTEA) Assay for UDP glucuronosyltransferase (UGT1A6) using HepaRG (AID 2283539; active means hit-call score of the fitted dose curve at least 0.9, where 1 is the maximum; inactive means score below 0.9); details: mRNA level, 48 h; actives raise or lower the signal
# Outline: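 Human HepaRG cells were dosed for 48 h in serum-free induction medium with 0.5% DMSO vehicle, eight-point half-log series from 100 uM, in duplicate. UGT1A6 mRNA was measured by qRT-PCR, normalized to ACTB, GAPDH, POLR2A, and fitted bidirectionally against DMSO.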
# [11] = read-out: X-box binding protein 1 (XBP1), XBP1 (gene 7494); test: LTEA_HepaRG_XBP1: Life Technologies and Expression Analysis (LTEA) Assay for X-box binding protein 1 (XBP1) using HepaRG (AID 2283540; active means hit-call score of the fitted dose curve at least 0.9, where 1 is the maximum; inactive means score below 0.9); details: mRNA level, 48 h; actives raise or lower the signal
# Outline: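 Differentiated human HepaRG cells in serum-free induction medium were exposed in duplicate for 48 h to eight half-log concentrations up to 100 uM in 0.5% DMSO. XBP1 mRNA was quantified by qRT-PCR, normalised to ACTB, GAPDH and POLR2A, with bidirectional fitting against DMSO.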
# [12] = LTEA_HepaRG_LDH_cytotoxicity: Cytotoxicity Assessment in the Life Technologies and Expression Analysis (LTEA) Assay (AID 2283563)
# Outline: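 Differentiated human HepaRG cells, plated 48 h beforehand, were switched to serum-free induction medium and exposed for 48 h to eight half-log concentrations (top 100 uM) in 0.5% DMSO. LDH was measured in spent medium; activity was fitted relative to DMSO vehicle.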
# [13] = ATG_XTT_Cytotoxicity: Cytotoxicity Assessment in the Attagene TRANS-FACTORIAL HepG2 Assay (AID 2283584)
# Outline: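 HepG2 human liver cells, transiently transfected with multiple GAL4-UAS reporter units, were dosed and read at 24 h by XTT as cell number. Loss of signal was fitted relative to DMSO negative control baseline.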
# [14] = TOX21_p53_BLA_p2_viability: Viability Assessment in the Tox21 HCT-116 p53 Agonism Beta-lactamase Assay, Phase 2 (AID 2283591);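 further: compound exposure lasted 16 h at 37 °C; actives lower the ATP signal meaning cytotoxicity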
# Outline: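 HCT116 p53-bla cells, 4000/well, dosed after 5 h plating (217-fold dilution of DMSO stocks) and incubated 16 h at 37C. Viability taken as cellular ATP by CellTiter-Glo luminescence after 30 min RT; signal loss marks cytotoxicity.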
# [15] = molecular target: Cellular tumor antigen p53 (Homo sapiens) (UniProt P04637); test: TOX21_p53_BLA_p2_ratio: Tox21 HCT-116 p53 Agonism Beta-lactamase Assay, Ratio, Phase 2 (AID 2283592)
# Cellular tumor antigen p53 (Homo sapiens), sequence (P04637 whole entry, looked up): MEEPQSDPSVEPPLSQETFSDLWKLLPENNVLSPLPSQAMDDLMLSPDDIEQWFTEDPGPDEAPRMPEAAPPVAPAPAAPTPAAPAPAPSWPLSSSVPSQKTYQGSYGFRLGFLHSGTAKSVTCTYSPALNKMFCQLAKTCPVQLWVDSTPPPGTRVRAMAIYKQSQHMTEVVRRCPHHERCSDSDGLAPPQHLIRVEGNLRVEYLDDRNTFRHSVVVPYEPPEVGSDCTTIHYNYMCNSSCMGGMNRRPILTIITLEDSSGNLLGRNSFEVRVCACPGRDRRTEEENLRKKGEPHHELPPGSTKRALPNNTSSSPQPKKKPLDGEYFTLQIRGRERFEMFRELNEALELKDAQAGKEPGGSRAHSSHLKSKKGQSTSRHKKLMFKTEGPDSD
# Outline: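 HCT116 cells carrying a p53-responsive beta-lactamase reporter were plated, incubated 5 h at 37C, then dosed with compounds in DMSO (217-fold dilution) for 16 h. CCF4-AM substrate was added for 2 h at room temperature; the 460/530 nm emission ratio gave gain-of-signal activity relative to DMSO.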
# [16] = molecular target: Cellular tumor antigen p53 (Homo sapiens) (UniProt P04637); test: TOX21_p53_BLA_p3_ratio: Tox21 HCT-116 p53 Agonism Beta-lactamase Assay, Ratio, Phase 3 (AID 2283596)
# Outline: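 HCT116 p53-bla cells (4000/well) given compound in DMSO (217-fold dilution) after 5 h, incubated 16 h at 37C. CCF4-AM substrate 2 h at room temperature; 460/530 nm emission ratio, gain fitted against DMSO.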
# [17] = TOX21_p53_BLA_p4_viability: Viability Assessment in the Tox21 HCT-116 p53 Agonism Beta-lactamase Assay, Phase 4 (AID 2283597);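 further: hits lower the luminescence signal meaning cytotoxicity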
# Outline: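 HCT116 p53-bla cells (4000/well) rested 5 h at 37C, then received compounds in DMSO (217-fold dilution) for 16 h at 37C, 5% CO2. CellTiter-Glo was added after the CCF4-AM read, and luminescence was read after 30 min at room temperature.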
# [18] = molecular target: Cellular tumor antigen p53 (Homo sapiens) (UniProt P04637); test: TOX21_p53_BLA_p5_ratio: Tox21 HCT-116 p53 Agonism Beta-lactamase Assay, Ratio, Phase 5 (AID 2283599)
# Outline: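 HCT-116 p53-bla cells (4000/well) plated 5 h, dosed with compound (217-fold DMSO dilution) for 16 h at 37 C; CCF4-AM substrate 2 h at room temperature. Activity is the 460/530 nm emission ratio (405 nm excitation), fitted in gain-of-signal direction versus DMSO.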
# [19] = TOX21_p53_BLA_p3_viability: Viability Assessment in the Tox21 HCT-116 p53 Agonism Beta-lactamase Assay, Phase 3 (AID 2283593);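 further: cells exposed to compound for 16 h before reading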
# Outline: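 HCT116 cells, 4000/well, dosed 5 h after plating by pin transfer (217-fold dilution from DMSO stock) and incubated 16 h at 37C, 5% CO2. Viability read as ATP luminescence with CellTiter-Glo after 30 min at room temperature.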
# Signal transducer and activator of transcription 3 (Homo sapiens), sequence (P40763 whole entry, looked up): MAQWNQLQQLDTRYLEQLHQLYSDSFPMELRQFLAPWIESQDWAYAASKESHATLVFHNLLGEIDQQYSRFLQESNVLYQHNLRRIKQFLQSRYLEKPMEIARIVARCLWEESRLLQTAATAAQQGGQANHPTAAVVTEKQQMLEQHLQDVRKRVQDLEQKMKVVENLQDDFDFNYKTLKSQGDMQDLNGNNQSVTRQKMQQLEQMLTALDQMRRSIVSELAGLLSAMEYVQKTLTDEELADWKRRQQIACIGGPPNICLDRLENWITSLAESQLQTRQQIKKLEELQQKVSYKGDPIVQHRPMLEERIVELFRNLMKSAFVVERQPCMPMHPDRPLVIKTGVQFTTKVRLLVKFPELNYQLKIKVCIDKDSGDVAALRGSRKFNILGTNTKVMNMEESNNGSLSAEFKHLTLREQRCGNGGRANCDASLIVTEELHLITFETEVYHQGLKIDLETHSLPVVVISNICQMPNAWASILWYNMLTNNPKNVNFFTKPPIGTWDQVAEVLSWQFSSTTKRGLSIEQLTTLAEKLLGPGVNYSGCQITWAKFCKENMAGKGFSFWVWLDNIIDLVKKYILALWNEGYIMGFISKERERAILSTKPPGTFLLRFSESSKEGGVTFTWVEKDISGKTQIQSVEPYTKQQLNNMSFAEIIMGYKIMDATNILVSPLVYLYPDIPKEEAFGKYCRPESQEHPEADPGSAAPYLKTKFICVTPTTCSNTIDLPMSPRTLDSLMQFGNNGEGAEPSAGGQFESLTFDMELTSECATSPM
smiles,measurement,setting,value
C#C[C@]1(O)CC[C@H]2[C@@H]3CCc4cc(O)ccc4[C@H]3CC[C@@]21C,outcome,[1],inactive
same,outcome,[2],inactive
same,outcome,[3],inactive
same,outcome,[4],inactive
same,outcome,[5],inactive
same,outcome,"TIMP1, TIMP1 (gene 7076)",inactive
same,outcome,[6],inactive
same,outcome,[7],inactive
same,outcome,[8],inactive
same,outcome,[9],inactive
same,outcome,[10],inactive
same,outcome,[11],inactive
same,outcome,[12],inactive
same,outcome,[13],inactive
same,outcome,[14],inactive
same,AC50,[15],9 µM (active) and 6.58 µM (active) and 7.36 µM (active)
same,AC50,[16],15.2 µM (active) and 16.2 µM (active)
same,outcome,[17],inactive
same,AC50,[18],11.7 µM (active) and 13.9 µM (active) and 7.67 µM (active)
O=C(O)c1ccc(C(=O)O)c(C(=O)O)c1,outcome,[13],inactive
CCC(=O)OCC=Cc1ccccc1,outcome,[13],inactive
CC(=N[Si](C)(C)C)O[Si](C)(C)C,outcome,[13],inactive
CC(=O)CCC(=O)O,outcome,[13],inactive
CC1(C)CC(N)CC(C)(CN)C1 (centres undefined),outcome,[13],inactive
same,outcome,[14],inactive
same,outcome,[15],inactive
same,outcome,[19],inactive
same,outcome,[16],inactive
same,outcome,[17],inactive

# From PubChem BioAssay (EPA / NIEHS)
